# In all, about 16,000 sequences were measured (“Z-score”: median about -0.37, highest 2% from about 3.2 on). Many of the other results were omitted from the sample, so the highest values are more common in it than they were.
# Tested on: RBM10 RRM1-ZnF (GST-tagged construct)
# Assay: RNAcompete 7-mer binding Z-score; higher = stronger binding preference
# Protocol: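 RNAcompete: 20 pmol GST-tagged RBM10 RNA-binding constructs were incubated with a designed RNA pool of about 241,000 sequences up to 41 nt (1.5 nmol) on glutathione beads for 30 min at 4 °C and washed. Bound RNAs were identified by microarray hybridisation. Each RNA 7-mer is scored by a one-sided Z-score of its enrichment, computed over probes that contain the 7-mer within longer pool sequences.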
row,Sequence,RNAcompete 7-mer binding Z-score
1,AAGGGAG,3.99
2,UGGUUGA,2.02
3,CUUACAC,-0.841
4,UGUUUCU,-0.418
5,CACAUGU,-0.448
6,UUCUUUG,-0.659
7,UACCCAG,-0.659
8,GCAGGGG,3.32
9,AAGGGAA,4.37
10,UAACUAU,-0.617
11,AGGGUAC,2.1
12,AUUGGGG,3.01
13,GCAAGGA,2.4
14,GGGUAUG,4.08
15,UCUGUGA,-0.581
16,AUUUAUC,-0.691
17,AUGGUAG,2.74
18,UGAUGAC,-0.0512
19,GCAUACU,-0.694
20,UCGGGUU,1.12
21,AAAAUAU,-0.324
22,AGGGUCA,1.14
23,GAUAAGU,0.313
24,GGAUGUU,0.959

row,Sequence,RNAcompete 7-mer binding Z-score
1,GUUCGCA,-0.652
2,UUAUGAU,-0.353
3,AAACACC,-0.6
4,CCAGGGG,1.46
5,AGGAAUA,0.881
6,UAGCGAG,0.826
7,GGGUAAG,4.39
8,UAUGGCA,0.413
9,AAGGGCA,2.78
10,AGGCGCA,0.0528
11,GGAGAAG,3.36
12,UAGUCGA,-0.191
13,ACUCUUU,-0.844
14,AUGGAUA,2.89
15,AGGGACG,2.13
16,GAACGGC,0.693
17,AUGGGUG,4.03
18,UGGAUGA,2.17
19,CGGUGAG,1.42
20,GGAGGAA,2.93
21,CCCUGGA,-0.123
22,CCCUUGC,-0.694
23,GGGAUAA,3.48
24,AAUCGAA,-0.181

row,Sequence,RNAcompete 7-mer binding Z-score
1,GUGGAGC,2.91
2,UGGGUUA,3.28
3,GUCCGAC,-0.662
4,GGGGGGA,3.3
5,AGCGGGG,4.14
6,ACGGGUC,1.19
7,CAGUGGG,2.24
8,AAUGGAA,3.35
9,UUCACGG,-0.448
10,GCGGUUA,1.32
11,GUGGGAU,3.68
12,CAAAGGU,1.15
13,UGUAGGG,3.6
14,CGGGUAG,2.18
15,AAGGAGA,3.37
16,GGGGCGG,2.7
17,UAGUAGU,-0.035
18,GGUAGCC,0.784
19,GUAAGGC,1.67
20,AGGGGCG,2.28
21,GAAACGU,-0.00246
22,UCUAUAC,-0.821
23,AGCCUUU,-1
24,UGGUGUA,1.52

row,Sequence,RNAcompete 7-mer binding Z-score
1,GUCGCUA,-0.243
2,ACAGGGC,1.84
3,UACAGGU,0.881
4,AGCGGGA,3.31
5,AAUUGGG,2.54
6,CGAGGUA,1.57
7,GACGAAC,-0.181
8,GGGGAGG,3.64
9,CUAAGAA,-0.331
10,UAAUGGA,1.93
11,GAGCGGC,1.44
12,GAAGUUA,0.309
13,GGGGGGU,3.81
14,GACUGGG,2.42
15,CAAGUAA,-0.275
16,ACUUCUC,-0.841
17,UGAUGGU,1.87
18,GUUCGAG,-0.00571
19,GACAGCC,-0.539
20,UCGAGGG,1.95
21,UUAACGU,-0.324
22,GCAAAAC,-0.0902
23,CGGACGG,1.32
24,CGAGGGC,1.06

row,Sequence,RNAcompete 7-mer binding Z-score
1,GUGGAGG,3.91
2,UUGGGGA,2.82
3,ACCGGGU,0.631
4,UCUGGGG,1.39
5,GUAGUCA,0.157
6,CCGAAGC,-0.61
7,AAGGUGG,4.39
8,AAUUUGA,-0.399
9,UAGGUUG,2.09
10,GAAUGGC,1.27
11,UGAGGUA,1.97
12,AAGGAAG,3.84
13,GUCCAGA,-0.474
14,GGAACGG,4.07
15,AGGUUCA,-0.0285
16,GUGGGAA,3.62
17,UGCGGGA,1.87
18,GUAAGGA,2.67
19,UGCUGUG,-0.119
20,ACGGGGG,3.27
21,CUAUGGG,1.13
22,CGACCGA,-0.519
23,GUUUCAC,-0.597
24,GAAGUGC,0.29

row,Sequence,RNAcompete 7-mer binding Z-score
1,GGGAGUG,3.73
2,UGGGGGC,3.07
3,GGGUGUG,3.76
4,AGAUGGU,1.71
5,AACCGCG,-0.353
6,UUCCAUC,-0.675
7,GUGGUGG,3.9
8,UGGAUAU,1.17
9,GGUAUGG,4.22
10,GAGCGGG,3.61
11,UGAAGGG,3.82
12,CGGGGAA,2.71
13,UUUAGGC,-0.321
14,GUGUGGA,2.98
15,AUAGCAG,0.358
16,GGAGGAU,2.46
17,GGGAUGC,3.06
18,UGGGUAU,2.37
19,UGGGAAU,2.53
20,CGGGAGA,1.24
21,AGGUUGG,3.06
22,UAAGGAG,1.97
23,AUGGAUU,1.71
24,CGGCGGA,0.862

row,Sequence,RNAcompete 7-mer binding Z-score
1,CGUAGAG,0.381
2,GGUAAAG,3.32
3,GUCCAUU,-0.818
4,AAGGGAC,3.18
5,AAGGUUU,2.51
6,GCGGUGA,1.2
7,GUUGGAA,1.84
8,AGGAAGU,1.06
9,GAUGUUA,-0.116
10,AGAGAAG,1.63
11,GGGGGCA,2.92
12,CUUGGGU,1.38
13,GUGAAGG,3.74
14,CUAUGGU,-0.116
15,CACCUAU,-0.902
16,GCCAGAC,-0.386
17,CGACUUC,-0.785
18,AAUGGGC,2.5
19,ACACUUG,-0.535
20,UGUGGAG,2.62
21,GUUACGG,0.859
22,GUGGGUG,4.14
23,GCAGGGA,2.92
24,ACAGGGA,3

row,Sequence,RNAcompete 7-mer binding Z-score
1,AGGAUAG,2.16
2,UGUGGUU,1.84
3,GGGAUAG,4
4,AGCAACA,-0.158
5,GAAGGCA,1.7
6,CUCAGGU,-0.0447
7,AGAGAGG,1.27
8,GGUAGGG,4.7
9,AGGGGGG,2.76
10,CUAGCUG,-0.386
11,GUGGUAG,2.2
12,AGGGAUC,1.02
13,UGACCAC,-0.49
14,ACAGAAG,0.595
15,GUGCUAA,0.153
16,AUGACGC,-0.383
17,CGGGUAA,1.89
18,GAGAUGG,3.54

# From the supplement of paper PMC5499739
